This note sets out measurements from PubChem BioAssay.

Active and inactive are the calls of the source. Unless noted, the rule behind the calls is not given here.

Assay [1] relates to Wnt5a (protein binding on small-molecule microarray). Put plainly: small molecules binding Wnt5a protein – biophysical, small-molecule microarray, 635/667 nm fluorescence, primary screen (AID 1142).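 Note: fluorescence read at 667 nm with signal to noise per printed feature.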 As to conditions: 635 nm fluorescence, higher = more signal.
Assay [2] is described as follows: ATP-based viability of Huh7 replicon cells – cell-based, CellTiter-Glo luminescence, basal, 48 h, cytotoxicity control for HCV replication inhibitor project, primary screen (AID 1143).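 Note: Huh7 hepatoma cells carrying a hepatitis C replication reporter with no stimulus; test concentration not given here.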 To be noted: higher = more signal, called active from +8 up or from −8 down. For orientation: A replicon is a self-replicating genome or part of one, used to study replication in cells.

Assay [3] is described as follows: Pseudomonas biofilm growth suppression – PAO1 strain, BacTiter-Glo luminescence, LB-PBS, primary screen (AID 1144). To be noted: P. aeruginosa PAO1 biofilm, 12 h, higher = more signal.
A short description of assay [4]: basal CRE-LacZ reporter activity in PC12 – cell-based, unstimulated, primary screen (AID 1145). To be noted: no forskolin, luminescence, 4.5 h, higher = more signal, called active from +8 up or from −8 down.
The nature of assay [5]: forskolin-driven CRE-LacZ activity in PC12 – cell-based, CRE-LacZ reporter, forskolin-stimulated, primary screen (AID 1146).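 Note: PC12 cells with 6xCRE LacZ reporter stimulated by forskolin 10 µM; beta-galactosidase reporter signal reflecting CREB driven transcription.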 To be noted: luminescence, 4.5 h, higher = more signal, called active from +8 up or from −8 down.
Assay [6] concerns the target Streptavidin (Streptomyces avidinii) (UniProt P22629). Put plainly: compounds binding control protein streptavidin – biophysical, small-molecule microarray, 635/667 nm fluorescence, artefact control for SMM compound annotation, primary screen (AID 1147).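 Note: signal reflects streptavidin binding to arrayed compounds as a control protein.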 As to conditions: higher = more signal.
Assay [7] is described as follows: probe aInhba binding on compound microarray – biochemical, small-molecule microarray, 635/667 nm fluorescence, primary screen (AID 1148).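 Note: score merges 667nm spot fluorescence with signal-to-noise for antibody binding to printed compounds.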 To be noted: higher = more signal.
Assay [8] has as its target Torsin-1A (Homo sapiens) (UniProt O14656). Put plainly: TOR1A wild-type binding on microarray – cell lysate, small-molecule microarray, lysate, 635/667 nm, primary screen (AID 1149). To be noted: COS7 hTOR1A-WT lysate, 635 nm fluorescence, higher = more signal.
For assay [9] the target is unchanged. Put plainly: torsin A mutant lysate binding on microarrays – cell lysate, small-molecule microarray, COS7 lysate, 635/667 nm fluorescence, primary screen (AID 1150).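 Note: score pools 667 nm emission and signal to noise measuring lysate protein binding.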 To be noted: COS7 hTOR1A mutant lysate, 635 nm fluorescence, higher = more signal.
The subject of assay [10] is Sonic hedgehog protein (Shh). Put plainly: Sonic hedgehog microarray binding compounds – biochemical, small-molecule microarray, 635/667 nm fluorescence, primary screen (AID 1151).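 Note: Shh protein binding to compounds spotted on small-molecule microarray slides; score combines spot fluorescence intensity with signal-to-noise across triplicate slides.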 To be noted: 635 nm fluorescence, higher = more signal.
Assay [11] in a line: optical density shifts of acrAB sulA E. coli – strain DRC41, OD650, 48 h, E. coli filamentation inducer project, primary screen (AID 1152).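 Note: E. coli MC1000 strain DRC41 lacking acrAB efflux pump and sulA.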 To be noted: higher = more signal, called active from +8 up or from −8 down.
Assay [12] can be described thus: probe aLefty1 binding on compound microarray – biochemical, small-molecule microarray, 635/667 nm fluorescence, primary screen (AID 1153).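 Note: score merges spot fluorescence with signal-to-noise ratio from the scanned slide images.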 To be noted: higher = more signal.
A short description of assay [13]: plasmodial surface anion channel blockers, osmotic lysis – cell-based, P. falciparum Indochina, OD700, 1 h, primary screen (AID 1154). As to conditions: P. falciparum Indochina infected RBC osmotic lysis, higher = more signal, called active from +8 up or from −8 down.
Assay [14] can be described thus: plasmodial surface anion channel blockers, osmotic lysis – cell-based, P. falciparum Indochina, OD700, 2 h, primary screen (AID 1155).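 Note: lysis reports solute entry through the parasite surface anion channel PSAC.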 As to conditions: P. falciparum Indochina infected erythrocytes, higher = more signal, called active from +8 up or from −8 down.
A short description of assay [15]: changes in parasitized red cell lysis, either direction – P. falciparum Indochina, OD700, 3 h, PSAC antagonist project, primary screen (AID 1156). As to conditions: P. falciparum-infected erythrocytes, osmotic lysis, higher = more signal, called active from +8 up or from −8 down.
Assay [16] in a line: plasmodial surface anion channel blockers, osmotic lysis – cell-based, P. falciparum Indochina, OD700, 18 h, primary screen (AID 1157). To be noted: P. falciparum Indochina infected erythrocytes, osmotic lysis OD700, 18 h; higher = more signal, called active from +8 up or from −8 down.
A short description of assay [17]: S6 kinase pathway phospho-S6 level changes – cell-based, A549, cytoblot, luminescence, serum-stimulated, primary screen (AID 1158).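 Note: serum-stimulated A549 lung adenocarcinoma cells; signal is phosphorylated S6 detected by cytoblot immunostaining with HRP secondary.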 As to conditions: 5 h, higher = more signal.
For assay [18], the target named is NADPH oxidase 2 (Homo sapiens) (UniProt P04839). Put plainly: compounds shifting NOX2 Amplex Red fluorescence – cell-based, HEK293-NOX2, PMA-stimulated, NOX inhibitor project, primary screen (AID 1159). Note: test concentration not given here. As to conditions: 45 min, higher = more signal, called active from +8 up or from −8 down.
The target of assay [19] is NADPH oxidase 4 (Homo sapiens) (UniProt Q9NPH5). Put plainly: compounds shifting NOX4 Amplex Red fluorescence – cell-based, HEK293-NOX4, tetracycline-induced, NOX inhibitor project, primary screen (AID 1160). To be noted: HEK293-NOX4, Amplex Red H2O2 fluorescence, 45 min; higher = more signal, called active from +8 up or from −8 down.
In assay [20] the target is NADPH oxidase 5 (Homo sapiens) (UniProt Q96PH1). Nature of the assay: compounds shifting NOX5 Amplex Red fluorescence – cell-based, HEK293-NOX5, NOX inhibitor project, primary screen (AID 1161). To be noted: HEK293-NOX5, ionomycin, 45 min, higher = more signal.
Chain of NADPH oxidase 5 (Homo sapiens) (Q96PH1 whole entry, looked up): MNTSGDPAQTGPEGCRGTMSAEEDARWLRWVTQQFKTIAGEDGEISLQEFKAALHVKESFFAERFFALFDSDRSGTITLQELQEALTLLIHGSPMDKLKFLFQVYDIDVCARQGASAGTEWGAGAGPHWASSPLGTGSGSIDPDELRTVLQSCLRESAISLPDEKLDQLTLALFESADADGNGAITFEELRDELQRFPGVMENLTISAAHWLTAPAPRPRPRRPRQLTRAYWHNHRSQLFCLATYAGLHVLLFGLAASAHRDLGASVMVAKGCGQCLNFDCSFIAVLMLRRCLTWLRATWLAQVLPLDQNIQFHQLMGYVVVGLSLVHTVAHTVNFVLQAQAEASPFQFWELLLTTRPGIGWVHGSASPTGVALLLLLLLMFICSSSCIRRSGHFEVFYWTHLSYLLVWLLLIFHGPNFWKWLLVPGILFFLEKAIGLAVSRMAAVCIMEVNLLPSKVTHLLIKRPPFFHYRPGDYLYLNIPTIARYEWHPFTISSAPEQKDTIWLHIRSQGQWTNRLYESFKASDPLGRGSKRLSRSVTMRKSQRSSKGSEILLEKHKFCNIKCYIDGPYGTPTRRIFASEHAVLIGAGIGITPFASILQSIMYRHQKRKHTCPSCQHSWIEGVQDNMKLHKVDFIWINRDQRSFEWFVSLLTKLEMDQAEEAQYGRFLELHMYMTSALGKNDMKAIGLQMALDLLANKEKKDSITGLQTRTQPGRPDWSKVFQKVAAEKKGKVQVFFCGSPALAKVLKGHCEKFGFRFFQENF

Chain of NADPH oxidase 4 (Homo sapiens) (Q9NPH5 whole entry, looked up): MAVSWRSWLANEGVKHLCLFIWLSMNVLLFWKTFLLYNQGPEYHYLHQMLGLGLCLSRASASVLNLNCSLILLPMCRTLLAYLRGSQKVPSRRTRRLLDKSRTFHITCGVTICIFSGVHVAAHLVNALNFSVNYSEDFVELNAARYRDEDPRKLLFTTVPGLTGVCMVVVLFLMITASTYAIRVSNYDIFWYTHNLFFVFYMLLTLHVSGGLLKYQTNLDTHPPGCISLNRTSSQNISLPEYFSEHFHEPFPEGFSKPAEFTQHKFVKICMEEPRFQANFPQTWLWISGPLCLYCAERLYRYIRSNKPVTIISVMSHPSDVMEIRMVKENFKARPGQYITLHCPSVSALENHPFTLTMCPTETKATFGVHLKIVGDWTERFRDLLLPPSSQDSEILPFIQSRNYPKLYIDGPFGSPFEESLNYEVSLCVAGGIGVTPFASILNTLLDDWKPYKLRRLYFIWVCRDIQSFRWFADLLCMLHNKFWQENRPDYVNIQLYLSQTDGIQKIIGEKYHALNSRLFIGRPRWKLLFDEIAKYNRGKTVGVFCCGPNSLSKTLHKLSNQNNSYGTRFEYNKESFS
Chain of Torsin-1A (Homo sapiens) (O14656 whole entry, looked up): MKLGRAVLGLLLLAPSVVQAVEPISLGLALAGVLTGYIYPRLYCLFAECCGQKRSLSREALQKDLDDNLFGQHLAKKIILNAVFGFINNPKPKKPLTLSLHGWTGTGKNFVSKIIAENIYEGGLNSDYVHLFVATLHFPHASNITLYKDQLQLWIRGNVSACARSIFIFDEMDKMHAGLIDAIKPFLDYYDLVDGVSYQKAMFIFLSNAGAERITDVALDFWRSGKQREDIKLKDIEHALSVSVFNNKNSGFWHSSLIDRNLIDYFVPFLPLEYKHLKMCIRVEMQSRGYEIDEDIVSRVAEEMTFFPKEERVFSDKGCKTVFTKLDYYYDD
Chain of NADPH oxidase 2 (Homo sapiens) (P04839 whole entry, looked up): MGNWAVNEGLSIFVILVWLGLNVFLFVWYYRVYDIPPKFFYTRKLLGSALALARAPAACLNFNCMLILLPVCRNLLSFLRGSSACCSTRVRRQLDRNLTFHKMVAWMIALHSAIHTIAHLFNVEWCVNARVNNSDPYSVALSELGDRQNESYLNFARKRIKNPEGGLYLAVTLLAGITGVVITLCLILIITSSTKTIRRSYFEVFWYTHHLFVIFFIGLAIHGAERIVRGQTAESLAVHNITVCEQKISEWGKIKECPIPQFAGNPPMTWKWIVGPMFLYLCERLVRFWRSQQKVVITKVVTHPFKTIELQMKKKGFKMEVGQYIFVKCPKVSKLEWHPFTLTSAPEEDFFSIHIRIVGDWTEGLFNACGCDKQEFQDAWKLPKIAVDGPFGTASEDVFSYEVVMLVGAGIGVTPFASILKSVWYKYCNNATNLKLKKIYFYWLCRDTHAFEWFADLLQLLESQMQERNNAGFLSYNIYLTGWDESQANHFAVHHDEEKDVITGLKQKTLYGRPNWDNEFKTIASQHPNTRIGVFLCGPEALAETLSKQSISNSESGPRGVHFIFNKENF
Chain of Streptavidin (Streptomyces avidinii) (P22629 whole entry, looked up): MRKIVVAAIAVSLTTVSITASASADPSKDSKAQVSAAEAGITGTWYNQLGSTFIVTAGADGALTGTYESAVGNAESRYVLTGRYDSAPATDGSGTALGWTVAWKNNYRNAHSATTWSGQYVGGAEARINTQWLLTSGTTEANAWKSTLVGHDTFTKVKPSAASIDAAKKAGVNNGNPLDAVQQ

Turning to `COCCOC(=O)N1C(=O)[C@@]2(c3cc(C#CCCO)ccc31)[C@H](C(=O)N1CCN(c3ncccn3)CC1)[C@H]1C(=O)O[C@H](c3ccccc3)[C@H](c3ccccc3)N1[C@@H]2c1ccc(O)cc1`, the composite z-score was 0.15 in [1]; -0.269 in [6]; -0.291 in [7]; -0.144 with Torsin-1A (Homo sapiens) [8]; 0.522 with Torsin-1A (Homo sapiens) [9]; 1.11 in assay [10]. In assay [12], this compound registered a composite z-score of -0.36. Further, the z-score in assay [2] was -1.79 (inactive); in assay [3], -0.798 (inactive); in assay [4], 0.484 (inactive); in [5], 0.268 (inactive); in [11], 1.35 (inactive); in assay [13], 1.78 (inactive). The z-score in assay [14] is 0.133 (inactive); in assay [15], 1.21 (inactive); in assay [16] it was 0.684 (inactive); in [17], 0.188; in assay [18], 1.69 (inactive); in assay [19], 1.21 (inactive). Besides, the z-score in assay [20] was 1.29.

With `CC(C)C[C@@H]1NC(=O)[C@@]23C(=O)N[C@@H](Cc4ccccc4)C2[C@H](C)[C@@]2(C)O[C@H]2C3/C=C/C/C=C\CNC(=O)[C@@H](CC(C)C)NC1=O` (stereo not given in full), the composite z-score in assay [1] is 0.0669; in assay [6], -0.463; in [7], -0.128; with Torsin-1A (Homo sapiens) [8], 0.295; with Torsin-1A (Homo sapiens) [9] it was 0.068; in assay [10], 1.39. In assay [12], the composite z-score was determined as 0.0774. For the same compound, the z-score is -0.91 (inactive) in assay [2]; 0.587 (inactive) in assay [3]; 2.66 (inactive) in assay [4]; 0.158 (inactive) in [5]; -0.664 (inactive) in assay [11]; 1.44 (inactive) in [13]. The z-score in assay [14] was -0.172 (inactive); in [15] it was 0.0094 (inactive); in [16], -0.0134 (inactive); in [17], 0.0885; in assay [18], 0.063 (inactive); in assay [19], 0.41 (inactive). Besides, the z-score in assay [20] was -3.22.

Turning to `C=C(C(=O)CC[C@@H](OC(C)=O)c1cccc(OCCO)c1)C(C)C`, the composite z-score in assay [1] is -0.162; in [6], -0.377; in assay [7] it was 0.0053; with Torsin-1A (Homo sapiens) [8], 1.93; in the assay with Torsin-1A (Homo sapiens) [9] it was 0.456; in assay [10], 2. For the same compound, in [12], the composite z-score worked out at 0.11. The z-score is -0.344 (inactive) in assay [2]; 0.0482 (inactive) in assay [3]; 2.29 (inactive) in [4]; 1.23 (inactive) in [5]; -0.369 (inactive) in assay [11]; 3.09 (inactive) in assay [13]. In addition, the z-score in [14] is -0.0769 (inactive); in [15] it was 1.38 (inactive); in assay [16], 0.0127 (inactive); in [17], -0.78; in assay [18], 0.825 (inactive); in [19] it was -1.12 (inactive). Further, the z-score in [20] is -1.05.

Regarding `CC(C)C[C@@H]1NC(=O)[C@H]2C[C@@H](C(=O)NCCCCCCNC(=O)CS)[C@@H](c3ccc(O)cc3)N2C1=O`, the composite z-score was 0.472 in assay [1]; -0.406 in assay [6]; -0.179 in [7]; 1 with Torsin-1A (Homo sapiens) [8]; 0.766 with Torsin-1A (Homo sapiens) [9]; 1.84 in assay [10]. For the same compound, the composite z-score in assay [12] is -0.0603. Further, the z-score in [2] is 1.03 (inactive); in assay [3], -1.02 (inactive); in [4] it was -0.805 (inactive); in assay [5] it was -0.732 (inactive); in assay [11], 0.13 (inactive); in assay [13] it was 7.66 (inactive). Moreover, the z-score is 0.64 (inactive) in assay [14]; 1.4 (inactive) in assay [15]; -0.0166 (inactive) in assay [16]; 0.795 in [17]; 1.64 (inactive) in assay [18]; 0.633 (inactive) in assay [19]. Also, the z-score in assay [20] came out at 0.755.

Take `O=C1NC(=O)C2C1C=CC(C(O)c1cccc(O)c1)N2Nc1ccc(Cl)cc1Cl` (stereo not given): the composite z-score was -0.125 in assay [1]; 0.423 in [6]; -0.13 in assay [7]; -0.309 with Torsin-1A (Homo sapiens) [8]; 0.25 with Torsin-1A (Homo sapiens) [9]; -1.14 in [10]. The compound also gave a composite z-score in assay [12] of 0.139. The z-score in [2] was -1.08 (inactive); in assay [3] it was -0.355 (inactive); in assay [4] it was 0.629 (inactive); in assay [5], -0.45 (inactive); in assay [11], -4.5 (inactive); in assay [13], 4.82 (inactive). The z-score in assay [14] is 1.36 (inactive); in assay [15], -0.608 (inactive); in [16], 0.901 (inactive); in [17], -1.22; in assay [18] it was -0.897 (inactive); in assay [19], -5.3 (inactive). For the same compound, the z-score in assay [20] was -3.11.
